# Pol beta inh: DNA polymerase beta (human) inhibition | Pol beta primer extension/strand displacement, fluorescence kinetic | Potency, µM (highest dose often 114 µM), for the others: top-dose activity change, negative = inhibition, hits mostly inhibitors | hit rate 1.3% among 340,000 | AID 485314; also: % is scaled to controls: 0 for no effect and ±100 for the full control effect
#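 Preincubation: enzyme (10 nM) with compound, 15 min, RT. Reaction: substrate added to 50 nM final. Reads: 0 and 10 min. Analysis: normalized, Hill fit.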
# POLK inh: inhibitors of human DNA polymerase kappa; AID 588579; hit rate 0.53% among 400,000; Potency, µM (highest dose often 107 µM), for the others: at the top dose activity, negative = inhibition, most hits filed as inhibitors; purified Pol kappa, fluorescent DNA synthesis assay, 10 min; Q9UBT6; also: % is scaled to controls: 0 for no effect and ±100 for the full control effect
#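 Kinetic fluorescence readout at 0 and 10 min followed reaction start with substrate at 50 nM final. Beforehand, enzyme (10 nM Pol kappa) stood 15 min with compound at room temperature; buffer-only wells were negative controls.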
# WRN helicase inh: blocks human WRN helicase. Potency, µM (highest dose often 114 µM), for the others: at the top dose activity change, negative = inhibition, most hits filed as inhibitors. Q14191. hit rate 0.46% among 360,000. WRN helicase unwinding, fluorescent forked duplex, kinetic. AID 651768; also: % is scaled to controls: 0 for no effect and ±100 for the full control effect; nearly all actives have a fitted effect of over 55% in size
#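 Primary qHTS, 1536-well format. 20 nM WRN + compound, 15 min RT; start with 100 nM forked fluorophore/quencher duplex, 2 mM ATP (final); kinetic read ex 525/em 598 nm.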
# POLI inh: DNA polymerase iota (human) inhibition | Pol iota fluorescent replication assay, 10 min | Potency, µM (top dose mostly 115 µM), without a hit: top-dose activity, negative = inhibition, actives largely listed as inhibitors | Q9UNA4 | hit rate 1% among 390,000
# Target sequence (Q9UNA4 whole entry, looked up): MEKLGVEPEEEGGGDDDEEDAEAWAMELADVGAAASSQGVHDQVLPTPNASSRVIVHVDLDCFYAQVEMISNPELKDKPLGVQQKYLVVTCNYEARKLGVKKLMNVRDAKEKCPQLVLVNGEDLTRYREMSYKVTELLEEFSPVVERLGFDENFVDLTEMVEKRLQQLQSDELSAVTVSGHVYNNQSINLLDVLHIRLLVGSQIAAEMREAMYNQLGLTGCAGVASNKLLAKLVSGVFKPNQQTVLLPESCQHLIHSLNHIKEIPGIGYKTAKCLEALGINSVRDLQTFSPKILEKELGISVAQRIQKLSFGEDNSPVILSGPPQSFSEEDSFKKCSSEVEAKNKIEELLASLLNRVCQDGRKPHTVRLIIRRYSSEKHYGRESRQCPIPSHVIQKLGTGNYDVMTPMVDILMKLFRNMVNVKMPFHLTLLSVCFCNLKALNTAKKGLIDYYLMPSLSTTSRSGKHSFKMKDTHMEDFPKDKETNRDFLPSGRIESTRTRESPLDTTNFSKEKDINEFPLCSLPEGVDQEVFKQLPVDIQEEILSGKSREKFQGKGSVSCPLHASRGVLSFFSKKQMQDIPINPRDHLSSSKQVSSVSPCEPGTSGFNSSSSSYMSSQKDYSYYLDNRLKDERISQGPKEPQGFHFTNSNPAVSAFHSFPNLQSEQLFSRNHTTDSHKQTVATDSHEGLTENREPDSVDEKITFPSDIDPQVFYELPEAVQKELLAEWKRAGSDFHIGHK
#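 Pol iota at 10 nM preincubated 15 min with compounds at room temperature; reaction started with fluorescent substrate, 50 nM final. Fluorescence read kinetically at 0 and 10 min; buffer-only wells as negative control.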
# POLH inh: inhibitors of human DNA polymerase eta; AID 588591; recombinant Pol eta, fluorescent DNA replication assay; Potency, µM (series often up to 114 µM), for inactives: top-dose activity change, negative = inhibition, actives largely listed as inhibitors; hit rate 1.2% among 390,000; also: % is scaled to controls: 0 for no effect and ±100 for the full control effect
#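 Pol eta at 10 nM preincubated with compounds 15 min at room temperature; reaction started with fluorescent substrate (50 nM final) and read kinetically at 0 and 10 min.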
# FEN1 inhibitor: inhibitors of human flap endonuclease 1; P39748; Recombinant FEN1 flap cleavage, fluorescence, 15 min; Potency, µM (doses to about 114 µM), without a hit: at the top dose activity change, negative = inhibition, hits mostly inhibitors; hit rate 0.35% among 390,000; AID 588795; also: % is scaled to controls: 0 for no effect and ±100 for the full control effect; nearly all actives have a fitted effect of over 65% in size
#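 Steps: FEN1 (10 nM) dispensed; compound added by pin tool; 15 min at room temperature; substrate added to 50 nM final; reads at 0 min and 15 min; data normalized and fitted (four-parameter Hill).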
# Active calls of the source: *; ? = inconclusive; . = no result shown; [ ] = dose if it differs, or a comment. Only some compounds are listed: those with a hit (about 2.4% of all), similar ones and a draw of the others. Calls follow the shape of the dose curve; as a rule, active = well fitted curve in the direction sought with a large enough effect; inconclusive = small, poorly fitted or top-dose-only effect, or another doubt; inactive = no such curve, though single readings can be large; an effect the other way counts as inactive or inconclusive. Potency is read from the fitted curve at half-maximal effect.
SMILES,Pol beta inh,POLK inh,WRN helicase inh,POLI inh,POLH inh,FEN1 inhibitor
CC[N+]1(CC(=O)c2cccs2)CCCCC1,.,0%,.,27%,.,19%
Cc1cccc(-n2c(C)cc(/C=C3\C(=N)N4N=C(CC(C)C)SC4=NC3=O)c2C)c1,3%,-6%,5%,-6%,-17%,-7%
Cc1nc(Nc2nc3ccccc3o2)nc2c1CCC2,7%,-17%,-14%,2%,4%,-3%
Cc1cc(C)nc(SCC(=O)Nc2ccccc2[N+](=O)[O-])n1,23%,-9%,-5%,14%,0%,-6%
Cc1ccc(NC(=O)CSc2nc(-c3ccco3)nc3cc(=O)[nH]n23)cc1C,40µM*,?,.,?,?,1%
Cc1cccc(NC2=NCC(=O)N2Cc2cccs2)c1,-16%,-12%,50µM*,34%,-1%,-2%
CCOC(=O)C1CCN(c2cc3c(cc2NC(=O)c2ccc(OC)c(OC)c2)n(C)c(=O)n3C)CC1,61%,-8%,-15%[11.6 µM],30%,50µM*,-20%
COc1cccc2sc(Nc3nc(-c4cc5ccccc5oc4=O)cs3)nc12,35µM*,?,?,?,?,?
Cc1c(Cl)cnc(NC(=O)COC(=O)C2CC2)c1Cl,.,-24%,4%[11.6 µM],-14%,?,10%
O=C(/C=C/Nc1ccccc1C(=O)O)c1cccs1,11%,1%,11%,22%,-7%,6%
Cc1ccc(C(=O)Nc2ncc3c(n2)CC(c2ccco2)CC3=O)cc1 (configuration not stated),8%,-33%,-16%,?,2%,-1%
C=CCc1cccc(/C=C/c2cc(=O)c3ccccc3[nH]2)c1O,40µM*,-15%,-2%[11.6 µM],?,?,-12%
Cc1ccc(CNC(=O)c2nnn(CC(=O)Nc3cc(C)ccc3C)c2N)cc1,7.9µM*,-21%,.,-6%,-12%,-2%
NC(=O)CC1Nc2cccc3cccc(c23)NC1=O (configuration not stated),6.3µM*,-24%,-28%,?,?,-10%
C=C(C)Cn1c(=O)c2c(nc3n2CCN3c2cc(C)cc(C)c2)n(C)c1=O,-13%,-6%,.,79µM*,-9%,-3%
Cc1ccc(CN(Cc2ccco2)C(=O)c2ccccc2Br)o1,43%,-5%,.,4%,-10%,-14%
Cc1ccc(S(=O)(=O)c2c(N)n(-c3ccccc3)c3nc4ccccc4nc23)cc1,17%,-11%,?,24%,-9%,-11%
CN(CCO)c1nc(-c2cccs2)nc2ccccc12,.,-10%,.,?,.,?
Cc1c(OCC(=O)N[C@H](C(=O)O)c2ccccc2)ccc2c3c(c(=O)oc12)CCCC3,?,?,-6%[11.6 µM],?,56µM*,-10%
CC1CCN(S(=O)(=O)c2ccc3c(c2)CCN3)CC1,12%,-9%[60.1 µM],.,7%,2%,7%
Cc1ccc(-n2c(=O)c3c4c(sc3n(Cc3ccccc3C)c2=O)CCC4)cc1C,23%,8%,.,-7%,1%,-2%
CCOC(=O)N1CCC(N2Cc3cccc(C(=O)NCc4ccc(OC)cc4)c3C2=O)CC1,16µM*,.,.,.,.,.
CCOc1ccc(/C=N/NC(=O)c2cc3c(OC)cc(OC)cc3[nH]2)cc1OC,?,-8%,-26%,24%,?,?
COC(C)(C)CCCC(C)C/C=C/C(C)=C/C(=O)O (configuration not stated),.,6%[19.4 µM],.,.,.,.
O=C(Nc1ccc2ccccc2c1)c1nc(S(=O)(=O)Cc2ccccc2F)ncc1Cl,.,-17%,.,-4%,.,-19%
SMILES,Pol beta inh,POLK inh,WRN helicase inh,POLI inh,POLH inh,FEN1 inhibitor
COc1ccc(NC(=O)/C(Cl)=C(/Cl)S(=O)Cc2ccccc2Cl)cn1 (configuration not stated),-1%,-7%,11µM*,?,8%,-17%
CCCCNC(=O)CSc1nc2nc(C)c(Cc3ccccc3C)c(C)n2n1,10%,2%,.,16%,-15%,-5%
O=C(C[n+]1c(Cl)cc(Cl)c2ccccc21)c1ccccc1,.,9%,.,-13%,.,-22%
O=C(/C=C/c1ccc(-c2ccccc2)cc1)NCc1cccnc1,50µM*,-2%,-7%,?,-35%,18%
Cc1cncc(C(=O)O)[n+]1[O-],.,3%[19.4 µM],.,.,.,.
O=C(NCCN1CCOCC1)C1(C(F)(F)F)CC(CCCO)CCCO1 (configuration not stated),.,-6%,.,17%,.,-6%
O=C(Nc1ccncc1)Nc1cccc(Cl)c1,24%,5%,5%,5%,10%,15%
CCCc1nc2oc3cc(OC)ccc3c(=O)c2c(=O)n1Cc1ccco1,45µM*,-43%,-29%,?,?,-15%
Cc1ccc(C)c(N2CCN(C(=O)CCn3c(=O)[nH]c4ccccc4c3=O)CC2)c1,-27%,-4%[60.1 µM],.,-12%,-21%,-23%
CCOC(=O)c1ccc(NC(=O)CSc2nnc(-c3ccncc3)n2-c2ccccc2)cc1,2.2µM*,-10%[60.1 µM],.,-19%,0%,-3%
CCc1ccccc1NC(=O)Cn1ncc2c(C)n(Cc3ccccc3F)c(C)c2c1=O,8%,-5%,.,49%,-9%,-6%
CCN1C/C(=C/c2ccc(N3CCOCC3)cc2)C(=O)/C(=C/c2ccc(N3CCOCC3)cc2)C1,?,?,79µM*,79µM*,?,79µM*
Cc1ccc2c(nc3s/c(=C/c4cccs4)c(=O)n32)c1C,32µM*,?,-24%,?,20µM*,0%
CC(=O)[C@]1(O)Cc2c(O)c3c(c(O)c2[C@@H](O[C@H]2C[C@H](N)[C@H](O)[C@H](C)O2)C1)C(=O)c1ccccc1C3=O,14µM*,27µM*,32µM*,7.9µM*,14µM*,.
O=C(O)c1ccccc1-c1c2ccc(=O)cc-2oc2cc(O)ccc12,.,27µM*,.,.,.,.
O=C(Cn1nc(Cc2cccnc2)c2ccccc2c1=O)Nc1cccc(C(F)(F)F)c1,12%,?,.,?,-5%,89µM*
Cc1nc2oc3c(NCc4ccccc4)ncnc3c2c2c1COC(C)(C)C2,8%,-6%,-2%,19%,14µM*,-8%
C[N+](C)(C)c1ccc(/C=C2\C=Cc3ccccc32)cc1,.,-2%,.,10%,.,35µM*
Cn1c(CCNC(=O)C(C)(C)C)nc2ccccc21,43%,-5%,1%,12%,25µM*,5%

# Screening data as filed in PubChem BioAssay.
